Results filed as inconclusive are left out. The source made the active and inactive calls. Calls follow the shape of the dose curve; as a rule, active = well fitted cell-killing curve with a large enough effect; inconclusive = small, poorly fitted or top-dose-only effect, or effect the other way; inactive = no such curve, though single readings can be large or run the other way.
Tests used:
[1] = Quantitative High-Throughput drug screen in 47 multiple myeloma cell lines against the NCATS MIPE library collection: MM1R_ATCC cell viability assay (AID 1918981); also: nearly all actives have a fitted effect of over 35% in size
Outline: (§1)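 Readout: median RLU from CellTiter-Glo after 5 min at room temperature. Preceding step was 48 h drug treatment of 500 cells/well at 37 °C, 5% CO2, with DMSO-only and media-only control wells.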

[2] = Quantitative High-Throughput drug screen in 47 multiple myeloma cell lines against the NCATS MIPE library collection: LP1_DSMZ cell viability assay (AID 1918982); also: nearly all actives have a fitted effect of over 35% in size
Outline: as §1

[3] = Quantitative High-Throughput drug screen in 47 multiple myeloma cell lines against the NCATS MIPE library collection: KMS28PE_JCRB cell viability assay (AID 1918983); also: nearly all actives have a fitted effect of over 35% in size
Outline: as §1

[4] = Quantitative High-Throughput drug screen in 47 multiple myeloma cell lines against the NCATS MIPE library collection: L363_DSMZ cell viability assay (AID 1918984); conditions: L363 myeloma viability, CellTiter-Glo ATP luminescence, 48 h; viability (% of control): at 45.8 µM (top of the series); also: nearly all actives have a fitted effect of over 40% in size
Outline: as §1

[5] = Quantitative High-Throughput drug screen in 47 multiple myeloma cell lines against the NCATS MIPE library collection: OPM1_PLB cell viability assay (AID 1918989); also: nearly all actives have a fitted effect of over 40% in size;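 as to viability (% of control): 100% = DMSO-only wells and 0% = media-only wells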
Outline: as §1

[6] = Quantitative High-Throughput drug screen in 47 multiple myeloma cell lines against the NCATS MIPE library collection: SKMM1_PLB cell viability assay (AID 1919863); conditions: SKMM1 myeloma viability, CellTiter-Glo ATP, 48 h; viability: active compounds read low; also: nearly all actives have a fitted effect of over 35% in size
Outline: as §1

[7] = Quantitative High-Throughput drug screen in 47 multiple myeloma cell lines against the NCATS MIPE library collection: XG6_PLB cell viability assay (AID 1919865); also: nearly all actives have a fitted effect of over 40% in size;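 as to viability (% of control): 100% = DMSO-only wells and 0% = media-only wells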
Outline: as §1

[8] = Quantitative High-Throughput drug screen in 47 multiple myeloma cell lines against the NCATS MIPE library collection: XG1_PLB cell viability assay (AID 1919866); also: nearly all actives have a fitted effect of over 35% in size
Outline: as §1

[9] = Quantitative High-Throughput drug screen in 47 multiple myeloma cell lines against the NCATS MIPE library collection: VP6_DJ cell viability assay (AID 1919867); also: nearly all actives have a fitted effect of over 40% in size;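 as to viability (% of DMSO): 100% = DMSO-only wells and 0% = wells with media alone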
Outline: as §1

[10] = Quantitative High-Throughput drug screen in 47 multiple myeloma cell lines against the NCATS MIPE library collection: PE2_PLB cell viability assay (AID 1919869); also: nearly all actives have a fitted effect of over 35% in size;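 as to viability (% of control): 100% = DMSO-only wells and 0% = cell-free media-only wells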
Outline: as §1

[11] = Quantitative High-Throughput drug screen in 47 multiple myeloma cell lines against the NCATS MIPE library collection: OPM2_DSMZ cell viability assay (AID 1919872); also: nearly all actives have a fitted effect of over 30% in size
Outline: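 Relative luminescence from CellTiter-Glo served as the viability signal, referenced to DMSO-treated (100%) and cell-free medium (0%) controls. Treatment lasted 48 hours at 37C with 500 cells per well.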

[12] = Quantitative High-Throughput drug screen in 47 multiple myeloma cell lines against the NCATS MIPE library collection: KMS11_JCRBsus cell viability assay (AID 1919873); also: nearly all actives have a fitted effect of over 50% in size;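 as to viability (% of control): 100% = DMSO-only wells and 0% = media-only wells without cells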
Outline: as §1

[13] = Quantitative High-Throughput drug screen in 47 multiple myeloma cell lines against the NCATS MIPE library collection: OCIMY7_PLB cell viability assay (AID 1918987); conditions: OCI-MY7 myeloma viability, CellTiter-Glo ATP, 48 h; viability (% of DMSO): at 45.8 µM (top of the series); also: nearly all actives have a fitted effect of over 65% in size
Outline: as §1

[14] = Quantitative High-Throughput drug screen in 47 multiple myeloma cell lines against the NCATS MIPE library collection: OCIMY5_PLB cell viability assay (AID 1918988); also: nearly all actives have a fitted effect of over 65% in size
Outline: as §1

[15] = Quantitative High-Throughput drug screen in 47 multiple myeloma cell lines against the NCATS MIPE library collection: U266_ATCC cell viability assay (AID 1919864); also: nearly all actives have a fitted effect of over 35% in size;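 as to viability (% of DMSO control): 0% = media-only wells without cells and 100% = DMSO-only wells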
Outline: as §1

[16] = Quantitative High-Throughput drug screen in 47 multiple myeloma cell lines against the NCATS MIPE library collection: PCM6_Riken cell viability assay (AID 1919870); also: nearly all actives have a fitted effect of over 30% in size;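 as to viability (% of control): 100% = DMSO-only wells and 0% = media-only wells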
Outline: as §1

[17] = Quantitative High-Throughput drug screen in 47 multiple myeloma cell lines against the NCATS MIPE library collection: RPMI8226_ATCC cell viability assay (AID 1919871); also: nearly all actives have a fitted effect of over 30% in size
Outline: as §1

[18] = Quantitative High-Throughput drug screen in 47 multiple myeloma cell lines against the NCATS MIPE library collection: KMS28BM_JCRB cell viability assay (AID 1919874); also: nearly all actives have a fitted effect of over 35% in size
Outline: as §1

[19] = Quantitative High-Throughput drug screen in 47 multiple myeloma cell lines against the NCATS MIPE library collection: KMS34_JCRB cell viability assay (AID 1918985); also: nearly all actives have a fitted effect of over 40% in size
Outline: as §1

[20] = Quantitative High-Throughput drug screen in 47 multiple myeloma cell lines against the NCATS MIPE library collection: UTMC2_PLB cell viability assay (AID 1919868); conditions: CellTiter-Glo ATP luminescence, 48 h; viability (% of DMSO control): at 45.8 µM (top of the series); also: nearly all actives have a fitted effect of over 55% in size;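 as to viability (% of DMSO control): 100% = DMSO-only wells and 0% = media-only wells without cells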
Outline: as §1
Potency is read from the fitted curve at half-maximal effect.

CNC(=O)c1cc(Oc2ccc(NC(=O)Nc3ccc(Cl)c(C(F)(F)F)c3)c(F)c2)ccn1
active: Potency [1] 20.9 µM | Potency [2] 16.6 µM | Potency [3] 20.9 µM | Potency [4] 6.62 µM | Potency [6] 20.9 µM | Potency [7] 0.935 µM | Potency [8] 2.64 µM | Potency [9] 2.96 µM | Potency [10] 3.32 µM | Potency [11] 18.7 µM | Potency [12] 14.8 µM
inactive: Potency [5]

CN1CC(=O)NC1=NC(=O)Nc1cccc(Cl)c1
inactive: Potency [3] | Potency [9] | Potency [11] | Potency [18]
active: Potency [1] 18.7 µM | Potency [2] 14.8 µM | Potency [4] 2.96 µM | Potency [13] 13.2 µM | Potency [14] 23.5 µM | Potency [5] 18.7 µM | Potency [6] 18.7 µM | Potency [15] 20.9 µM | Potency [7] 23.5 µM | Potency [8] 29.6 µM | Potency [10] 20.9 µM | Potency [16] 23.5 µM | Potency [17] 14.8 µM | Potency [12] 11.8 µM

CN(C)CCOc1ccc(-c2nc(-c3ccc4c(c3)CCC4=NO)c(-c3ccncc3)[nH]2)cc1
active: Potency [1] 18.7 µM | Potency [2] 20.9 µM | Potency [3] 23.5 µM | Potency [4] 6.62 µM | Potency [19] 13.2 µM | Potency [14] 23.5 µM | Potency [5] 16.6 µM | Potency [6] 20.9 µM | Potency [15] 26.4 µM | Potency [7] 16.6 µM | Potency [8] 18.7 µM | Potency [9] 18.7 µM | Potency [10] 16.6 µM | Potency [16] 10.5 µM | Potency [17] 20.9 µM | Potency [12] 11.8 µM

COc1ccc(-c2cc(=O)c3c(O)cc(O[C@@H]4O[C@H](CO[C@@H]5O[C@@H](C)[C@H](O)[C@@H](O)[C@@H]5O)[C@@H](O)[C@H](O)[C@@H]4O)cc3o2)cc1O
inactive: Potency [1] | Potency [2] | Potency [3] | Potency [4] | Potency [19] | viability [6] 120% | Potency [17] | Potency [11] | Potency [12] | Potency [18]
active: Potency [13] 10.5 µM | Potency [14] 18.7 µM | Potency [15] 18.7 µM | Potency [7] 9.35 µM | Potency [8] 8.33 µM | Potency [9] 14.8 µM | Potency [10] 23.5 µM | Potency [16] 11.8 µM

Fc1ccc(CNc2ncnc3ccc(F)cc23)cc1
inactive: viability [6] 104%
active: Potency [1] 10.5 µM | Potency [2] 2.64 µM | Potency [3] 11.8 µM | Potency [4] 5.26 µM | Potency [14] 16.6 µM | Potency [5] 16.6 µM | Potency [15] 13.2 µM | Potency [7] 14.8 µM | Potency [8] 4.69 µM | Potency [9] 5.9 µM | Potency [17] 5.26 µM | Potency [12] 10.5 µM

CC1=C(C(=O)Nc2cc3cn[nH]c3cc2F)C(c2ccc(C(F)(F)F)cc2)CC(=O)N1 (stereo not given)
active: Potency [20] 8.33 µM | Potency [16] 10.5 µM
inactive: Potency [1] | Potency [2] | Potency [3] | Potency [4] | Potency [19] | Potency [14] | Potency [5] | viability [6] 160% | Potency [15] | Potency [7] | Potency [10] | Potency [17] | Potency [11] | Potency [18]

O=C1C(CCC(O)c2ccc(F)cc2)C(c2ccc(O)cc2)N1c1ccc(F)cc1 (stereo not given)
inactive: Potency [1] | Potency [2] | Potency [3] | Potency [4] | Potency [19] | Potency [13] | viability [6] 99.3% | Potency [8] | Potency [17] | Potency [11] | Potency [12] | Potency [18]
active: Potency [7] 2.09 µM | Potency [9] 3.32 µM

CCCCCOC(=O)Nc1nc(=O)n([C@@H]2O[C@H](C)[C@@H](O)C2O)cc1F (stereo not given in full)
inactive: Potency [1] | Potency [2] | Potency [3] | Potency [4] | Potency [19] | Potency [13] | Potency [5] | Potency [15] | Potency [20] | Potency [10] | Potency [17] | Potency [11]
active: Potency [7] 3.32 µM | Potency [9] 2.64 µM

CC1=C(CC(=O)O)c2cc(F)ccc2C1=Cc1ccc(S(C)=O)cc1 (stereo not given)
active: Potency [1] 3.32 µM | Potency [3] 20.9 µM | Potency [4] 13.2 µM | Potency [14] 0.935 µM | Potency [5] 26.4 µM | Potency [15] 1.18 µM | Potency [7] 1.05 µM | Potency [8] 0.935 µM | Potency [9] 7.43 µM | Potency [20] 18.7 µM | Potency [10] 20.9 µM | Potency [12] 3.72 µM | Potency [18] 9.35 µM
inactive: Potency [2] | viability [6] 92.7% | Potency [17] | Potency [11]

CN(C)c1ccc(-c2nc3ncc(Cl)c(N4CCN(CC(=O)Nc5nccs5)CC4)c3[nH]2)cc1
inactive: Potency [2] | Potency [4] | Potency [9] | Potency [16]
active: Potency [1] 3.72 µM | Potency [3] 5.26 µM | Potency [19] 2.96 µM | Potency [13] 1.66 µM | Potency [14] 5.26 µM | Potency [5] 1.87 µM | Potency [6] 14.8 µM | Potency [15] 2.96 µM | Potency [7] 2.64 µM | Potency [10] 1.32 µM | Potency [17] 4.18 µM | Potency [12] 0.833 µM | Potency [18] 2.35 µM

CN(C)CCN(Cc1ccc(Cl)cc1)c1ccccn1
active: Potency [3] 5.9 µM | Potency [13] 14.8 µM | Potency [9] 20.9 µM | Potency [20] 16.6 µM
inactive: Potency [1] | Potency [2] | Potency [4] | Potency [19] | Potency [17] | Potency [12]

Source: PubChem BioAssay (NCATS)
